In the library only some 1.6% were active in any assay of this set; here they are far more common.
KCNQ2 pot = potentiators of rat KCNQ2 potassium channel. Potassium voltage-gated channel subfamily KQT member 2 (Rattus norvegicus), O88943. CHO-K1 KCNQ2, FluxOR thallium flux fluorescence; hits give high values. B-score at 10 µM. 310,000 tested, 0.54% active;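 active means fluorescence ratio B-score at least 3 SD of library B-scores, with initial fluorescence B-score within 3 of them, cut at about 5.3 in these data; same plate scores as AID 2156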;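 further: B-score of peak minus minimum over baseline fluorescence ratio after K+ and Tl+ stimulus; positive B-score means potentiation of KCNQ2 with more thallium influx and brighter signal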
KCNQ2 block = rat KCNQ2 potassium channel inhibitors, primary screen, cell-based, CHO-K1, FluxOR thallium flux, B-score | Potassium voltage-gated channel subfamily KQT member 2 (Rattus norvegicus), O88943 | 310,000 tested, 1.1% active | B-score at 10 µM | 20 min; hits give low values;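 active means fluorescence ratio B-score at most minus 3 library SDs, with starting brightness B-score within 2 library SDs, cut at about -5.5 in these data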
Kir21 conf inh = mouse Kir2.1 channel blockers, retest, confirmation, cell-based, FluxOR thallium flux, duplicate. shares compounds with KCNQ2 pot. Kir2.1-expressing cells, FluxOR thallium flux fluorescence; hits give low values. Tl flux remaining, % of negative control (hits give low values), % at 10 µM. 2,300 tested, 41% active;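 active means Primary-screen hit whose thallium flux fell at least 3 control SD below untreated wells in both duplicates, with normal baseline fluorescence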;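 further: 0% = blank wells without stimulus and 100% = stimulated no-compound controls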
Target sequence (P35561 whole entry, looked up): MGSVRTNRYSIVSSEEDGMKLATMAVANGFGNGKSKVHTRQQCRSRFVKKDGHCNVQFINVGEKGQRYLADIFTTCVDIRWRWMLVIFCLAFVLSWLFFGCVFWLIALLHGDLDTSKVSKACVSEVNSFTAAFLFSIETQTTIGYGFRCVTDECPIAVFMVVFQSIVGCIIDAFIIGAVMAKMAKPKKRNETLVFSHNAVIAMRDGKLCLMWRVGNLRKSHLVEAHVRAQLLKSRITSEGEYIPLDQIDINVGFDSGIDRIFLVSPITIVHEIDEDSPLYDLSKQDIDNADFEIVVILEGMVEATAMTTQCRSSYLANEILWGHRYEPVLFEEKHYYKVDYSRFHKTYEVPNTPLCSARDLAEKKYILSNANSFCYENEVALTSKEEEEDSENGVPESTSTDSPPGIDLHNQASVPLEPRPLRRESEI
HEK293 Tl flux = parental HEK293 activity in Kir2.1 inhibitor counter-screen; 2,300 tested, 19% active; FluxOR signal as % of negative control (100 = no effect), % at 10 µM; shares compounds with KCNQ2 pot; parental HEK293 cells, FluxOR thallium flux fluorescence; 0% = unstimulated blank wells;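 active means dye signal at least 3 control SD above or below untreated wells in both duplicates, raw fluorescence within 3, either direction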;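 further: percent is based on the flux ratio of peak minus minimum fluorescence over baseline F0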
CHO-K1 ctr = nonspecific thallium flux increase in parental CHO-K1, confirmation, counter-screen for KCNQ2 potentiator project, cell-based, FluxOR thallium flux, duplicate. parental CHO-K1 cells, FluxOR thallium flux fluorescence; zero = vehicle mean+3SD, 100% = vehicle-minus-blank window. 1,200 tested, 43% active. activity increase over 3SD of controls, % at 10 µM. shares compounds with KCNQ2 pot;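 active means signal rise of at least 3 SD above the untreated control mean, in both duplicate wells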;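 further: counter screen of KCNQ2 potentiator hits so any rise reflects channel-independent effects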
KCNQ1 pot spec = human KCNQ1 channel potentiation off-target, confirmation, selectivity assay for KCNQ2 potentiator project, cell-based, CHO, FluxOR thallium flux; shares compounds with KCNQ2 pot; CHO KCNQ1 stable, FluxOR thallium flux fluorescence; beyond 3SD, as % of vehicle-control signal; activation over 3SD threshold, % at 10 µM; 1,200 tested, 28% active;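 active means fluorescence ratio rise of at least 3 SD of vehicle wells above their mean, in both replicate wells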;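 further: 0% = vehicle mean plus 3 SD and 100% = vehicle minus unstimulated blank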
KCNQ2 pot confirm = rat KCNQ2 channel potentiators, confirmation, cell-based, CHO, FluxOR thallium flux, duplicate. shares compounds with KCNQ2 pot. CHO-KCNQ2 cells, FluxOR thallium flux fluorescence. potentiation, less the hit threshold, % at 10 µM. 1,200 tested, 68% active. AID 2287, 2010;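 active means fluorescence ratio rising 3 SD or more over the vehicle control mean in both replicates, plus primary screen hit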;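 further: peak minus minimum thallium fluorescence divided by baseline after K/Tl stimulus; 0% = vehicle mean plus 3 SD and 100% = vehicle minus unstimulated blank difference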
Kir2-1 sel = mouse Kir2.1 channel activation off-target, confirmation, selectivity assay for KCNQ2 potentiator project, cell-based, HEK293, FluxOR thallium flux; 1,200 tested, 2% active; AID 2345, 2010; activity over 3SD threshold, % at 10 µM; HEK293 Kir2.1, FluxOR thallium flux fluorescence; shares compounds with KCNQ2 pot;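 active means fluorescence ratio rise of at least 3 SD above the vehicle-control mean, seen in both replicates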;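 further: 0% = vehicle mean plus 3 SD and 100% = vehicle minus no-stimulus blank window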
KCNQ2 W236L pot = potentiators of retigabine-insensitive KCNQ2 W236L, mechanism study for KCNQ2 potentiator project, cell-based, rat KCNQ2 W236L, CHO, automated patch clamp. current increase over 3SD of negative controls (%), hits give high values, % at 25 µM. shares compounds with KCNQ2 pot. 940 tested, 10% active. AID 2558, 2010. automated patch clamp current;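 active means current increase at least 3 SD of the untreated controls above them in both duplicate recordings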
The depositor's hits bear a star; i = inactive; . = no result shown.

SMILES | KCNQ2 pot | KCNQ2 block | Kir21 conf inh | HEK293 Tl flux | others
CC(C)c1ccc2nc(NC(=O)C3CC3)sc2c1 | 5.6* | i | i | 68%* | CHO-K1 ctr=21*;KCNQ1 pot spec=-8;KCNQ2 pot confirm=28*;Kir2-1 sel=-32;KCNQ2 W236L pot=27%*
Cc1ccc(-n2ncc(C(=O)Nc3cc(Cl)cc(Cl)c3)c2C2CCNCC2)cc1C | . | i | i | i
O=C(NCc1ccco1)c1nc2nc(-c3cccs3)cc(C(F)(F)F)n2n1 | 0.75 | i | . | .
CN1CCN(C2=Cc3ccccc3Sc3cc(F)ccc32)CC1 | . | i | 57%* | i
CCOC(=O)c1ccc(NC(=S)NNC(=O)c2cc(-c3cccnc3)nc3ccccc23)cc1 | . | i | . | .
Cc1ccc(CNC(=O)C2CCCN(c3cnccn3)C2)cc1 (centres undefined) | 0.65 | i | . | .
O=C(N1CCN(c2ccc(F)cc2)CC1)C12CC3CC(CC(C3)C1)C2 | . | i | . | .
COc1cc2nc(Nc3ccc(F)cc3)nc(N)c2cc1OC | 0.07 | i | 42%* | i
COc1ccc(NC(=O)C2CC3CCC2C3)c(OC)c1 (centres undefined) | 9.8* | i | i | i | CHO-K1 ctr=69*;KCNQ1 pot spec=58*;KCNQ2 pot confirm=61*;Kir2-1 sel=-18;KCNQ2 W236L pot=i
CCC1CCCCN1C(=S)NC(=O)c1cccc([N+](=O)[O-])c1 (centres undefined) | 4.1 | i | i | 348%*
CCOc1cccc(C(=O)Nc2ccccc2N2CCN(C(=O)C(C)C)CC2)c1 | . | i | . | .
COc1ccc(S(=O)(=O)Nc2ccccc2C(=O)N2CCOCC2)cc1C | . | i | . | .
CCN(CC)S(=O)(=O)c1cc(OC)c(Cl)cc1OC | . | i | . | .
COc1ccc(/C(C#N)=C/c2c(-c3ccc(Cl)cc3)nc3c(C)cccn23)cc1 | . | i | . | .
O=[N+]([O-])c1c(Nc2ccccc2O)cc(Cl)c2nonc12 | -16 | -16* | 71%* | 46%*
COc1cccc(NC(=O)CSc2nc(=O)n(Cc3ccncc3)c3c2CCCC3)c1 | . | i | . | .
O=C(CCNS(=O)(=O)c1ccccc1C(F)(F)F)N1CCN(S(=O)(=O)c2cccc(F)c2)CC1 | 2.4 | i | . | .
COc1ccc(S(=O)(=O)NN(C)c2ncc(C(F)(F)F)cc2Cl)cc1 | . | i | 61%* | i
O=C(CNC(=O)c1cccc(Br)c1)N/N=C/c1cc(Br)cc(Br)c1O | . | i | . | .
COc1cc(C(=O)OC2CCOC2=O)cc(Cl)c1OC (centres undefined) | 0.85 | i | . | .
CC(C)Cc1nc(SCC(=O)N2CCCC2)c2c(=O)n(C)c(=O)n(C)c2n1 | 6.5* | i | i | i | CHO-K1 ctr=33*;KCNQ1 pot spec=-10;KCNQ2 pot confirm=19*;Kir2-1 sel=-9;KCNQ2 W236L pot=i
COc1ccc(CC(=O)Nc2ccc(N3CCCC3)c(C)c2)cc1 | 6.8* | i | 34%* | i | CHO-K1 ctr=9.8*;KCNQ1 pot spec=57*;KCNQ2 pot confirm=22*;Kir2-1 sel=-99;KCNQ2 W236L pot=i
O=C(O)CC1(CC(=O)Nc2ccc3ccccc3c2)CCCCC1 | . | i | . | .
COc1ccc(OC)c(C(=O)Nc2c(O)ccc3ccccc23)c1 | 0.01 | i | . | .
COc1cc(CC(=O)OCC(=O)N2CCCCC2)cc(OC)c1OC | . | i | . | .
SMILES | KCNQ2 pot | KCNQ2 block | Kir21 conf inh | HEK293 Tl flux | others
N[C@@H](Cc1cc(I)c(Oc2ccc(O)c(I)c2)c(I)c1)C(=O)O | 0.38 | i | . | .
CCOP(=O)(OCC)C(NC(=O)NS(=O)(=O)c1ccc(C)cc1)c1ccccc1 (centres undefined) | . | i | . | .
NC(=O)c1nn(-c2ccccc2)nc1NC(=O)Cn1nnc(-c2ccccc2)n1 | 0.31 | i | . | .
CN(CCCCOc1ccc(F)cc1)Cc1ccccc1 | 1 | i | . | .
O=C(NC(=S)Nc1ccccc1F)c1ccc(Br)o1 | 16* | i | i | i | CHO-K1 ctr=57*;KCNQ1 pot spec=-16;KCNQ2 pot confirm=67*;Kir2-1 sel=-19;KCNQ2 W236L pot=i
CC(=O)Nc1ccc(-c2sc(Nc3cccc4ccccc34)n[n+]2-c2ccccc2)cc1 | . | i | . | .
S=C(NC1CCCCC1)N(CCc1ccccc1)CCc1ccccc1 | . | i | . | .
CC(C)(C)c1ccc(C(=O)NC(=S)N2CCCC2)cc1 | 2.1 | i | . | .
O=C(c1ccc(Br)cc1)N1CCC(C(=O)N2CCN(c3ccccc3)CC2)CC1 | 1.5 | i | . | .
O=C(c1ccc(Cn2c(=S)[nH]c3cc4c(cc3c2=O)OCO4)cc1)N1CCN(c2ncccn2)CC1 | . | i | . | .
C=CCn1cccc(C(=O)Nc2ccc(N(C)C)cc2)c1=O | 0.02 | i | . | .
CCn1c(SC)nnc1C1CCN(CC(=O)Nc2ccccc2N2CCOCC2)CC1 | 1.7 | i | . | .
CCc1ccc(C(=O)CSC2=C(C#N)C(c3ccco3)C(C(C)=O)=C(C)N2)cc1 (centres undefined) | 9.8* | i | i | i | CHO-K1 ctr=113*;KCNQ1 pot spec=-11;KCNQ2 pot confirm=-5;Kir2-1 sel=-24
Fc1ccc(Nc2nnc(C(F)(F)F)s2)cc1Cl | 7.2* | i | i | i | CHO-K1 ctr=-4;KCNQ1 pot spec=76*;KCNQ2 pot confirm=16*;Kir2-1 sel=-30;KCNQ2 W236L pot=i
CC(=N\NC(=O)c1ccccc1)/C(=N/O)C(=O)Nc1ccccc1 | . | i | . | .
CCOC(=O)c1c(NC(=O)CN2CCN(C(=O)c3ccco3)CC2)sc2c1CCCC2 | 0.34 | i | i | i
Cc1ccc(C)c(S(=O)(=O)NCCN2CCOCC2)c1 | . | i | . | .
COc1ccc(CN2CCCC(C(=O)c3ccc4c(c3)OCO4)C2)c(F)c1 (centres undefined) | . | i | 56%* | i
COCCNC(=O)C(=O)NCC1OCCCN1S(=O)(=O)c1cccs1 (centres undefined) | 0.65 | i | . | .
O=CC1=C(c2ccccc2)Oc2ccccc2O1 | . | i | 52%* | i
O=S(=O)(/N=C/c1c(O)ccc2ccccc12)c1cccs1 | 5.8* | i | i | i | CHO-K1 ctr=-7;KCNQ1 pot spec=-27;KCNQ2 pot confirm=-16;Kir2-1 sel=-36
